This is a sample that favours compounds with a hit; in the whole collection about 19% have one here.
Cycloheximide cs = Cycloheximide Counterscreen for Small Molecule Inhibitors of Shiga Toxin. AID 2314, 2010. hit rate 12% among 300,000. cell reporter, cycloheximide protein synthesis inhibition counterscreen. max response, %; in the data active means max response mostly above about 13%, no sharp cut-off; inactive means mostly below about 14%; further: read at 38.3 µM for the half of the compounds with a filed dose
AMA1 RON2 block = qHTS for Inhibitors of AMA1-RON; Towards Development of Antimalarial Drug Lead: Primary Screen | Potency, µM (series often up to 58.2 µM), usual class: inhibitors | AID 720542, 2013 | Plasmodium falciparum AMA1 (3D7) - RON2 peptide interaction | AlphaScreen AMA1-biotinylated RON2 peptide binding | hit rate 0.2% among 360,000; further: nearly all actives have a fitted effect of over 45% in size
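AMA1 (3D7) with his tag at 25 nM final met compounds first, then biotinylated RON2 peptide at 25 nM; detection used donor plus acceptor beads, 10 µg/mL apiece, read by AlphaScreen after 30 min at room temperature.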
Shiga toxin inh = A qHTS for Small Molecule Inhibitors of Shiga Toxin. Vero cells, Shiga toxin protein synthesis inhibition reporter. inhibition, % at 38.7 µM. hit rate 9.2% among 290,000. AID 2315, 2010; in the data active means inhibition mostly above about 28%, no sharp cut-off; inactive means mostly below about 43%
Pf growth 48h = Primary qHTS for delayed death inhibitors of the malarial parasite plastid, 48 hour incubation | AID 504832, 2011 | Potency, µM (top dose mostly 28.7 µM), actives largely listed as inhibitors | hit rate 5.9% among 310,000 | P. falciparum luciferase growth in erythrocytes, 48 h
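Growth was read as firefly luciferase luminescence after a 48 h, 37 C, 5% CO2 exposure of compounds to reporter-bearing P. falciparum cultures (0.1% parasitemia, 2% hematocrit final) in Albumax-supplemented RPMI 1640.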
SARS PLpro yeast = qHTS of Yeast-based Assay for SARS-CoV PLP; S. cerevisiae expressing SARS-CoV PLpro, growth rescue; Potency, µM (top dose mostly 32.9 µM), most hits filed as activators; hit rate 0.19% among 330,000; AID 485353, 2010; calls by dose curve; further: nearly all actives have a fitted effect of over 55% in size
Pf growth 96h = Primary qHTS for delayed death inhibitors of the malarial parasite plastid, 96 hour incubation; Potency, µM (highest dose often 28.7 µM), hits mostly inhibitors; P. falciparum luciferase reporter growth, 96 h; hit rate 6.9% among 320,000
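Two parasite generations (96 h, 37 C, 5% CO2) of compound exposure in infected erythrocytes (0.05% parasitemia, 2% hematocrit). Luciferase-reporter P. falciparum; decreased luminescence indicates inhibited growth, aimed at apicoplast-acting delayed death.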
Large screens that a line does not name were inactive. Unless noted, the call rests on the fitted dose curve; in most records, active means well fitted curve in the direction sought with a large enough effect; inconclusive means small, poorly fitted or top-dose-only effect, or another doubt; inactive means no such curve, though single readings can be large; an effect the other way counts as inactive or inconclusive.

COc1cccc(/C=N/Nc2nc3ccccc3n3cnnc23)c1O	Pf growth 48h inconclusive, Pf growth 96h inconclusive
O=C(NC(=S)Nc1ccc(Br)cn1)c1cncc(Br)c1	Pf growth 96h 13.1µM
CCOC(=O)C(C)(C)N(Cc1ccccc1C)S(=O)(=O)c1ccc(Cl)c([N+](=O)[O-])c1	Pf growth 48h inconclusive, Pf growth 96h 2.6µM
Cc1cc(N(C)C)ccc1N=Nc1ccc2ncccc2c1	Cycloheximide cs 52, AMA1 RON2 block 11µM, Shiga toxin inh 95, Pf growth 96h inconclusive
C=CCn1c(SCC(=O)Nc2ccc(N3CCOCC3)cc2)nc2ccccc2c1=O	Pf growth 48h inconclusive
COc1ccc(CNc2nc(-c3ccccc3)nn2C(=O)c2ccc([N+](=O)[O-])cc2)cc1	Cycloheximide cs 32.2, Shiga toxin inh 75.3
O=C1CC(c2ccc(F)cc2)C(n2cncn2)C(O)=C1C1NCCc2ccccc21 (stereo not drawn)	none
COc1ccc(-c2nnc3ccc(SC(C(C)=O)C(C)=O)nn23)cc1OC	Pf growth 48h 9.28µM, Pf growth 96h inconclusive
Cc1nonc1C(=O)N/N=C/c1ccccc1	Cycloheximide cs 38.8, Shiga toxin inh 86.6
N#CCc1ccc(OC(=O)c2ccncc2)cc1	none (no result: Cycloheximide cs, Shiga toxin inh, Pf growth 48h, SARS PLpro yeast, Pf growth 96h)
COC(=O)c1ccc(OCC(O)CNCC(c2ccc(OC)cc2)N(C)C)c(OC)c1 (stereo not drawn)	Shiga toxin inh 52.3
O=C(CCCl)Nc1cccc2cccnc12	Cycloheximide cs 48.4 (no result: AMA1 RON2 block, Pf growth 48h, SARS PLpro yeast, Pf growth 96h)
Cc1ccc(C(=O)Nc2nnc(S(=O)(=O)N3CCC(C)CC3)s2)cc1	none
Oc1ccc2ccccc2c1C1Nc2cccc3cccc(c23)N1	AMA1 RON2 block inconclusive, Pf growth 48h inconclusive (no result: Pf growth 96h)
FC(F)(F)c1nc(-c2ccncc2)ncc1-c1nnnn1-c1ccccc1	Pf growth 48h inconclusive, Pf growth 96h inconclusive
CCOC(=O)N1CCC(N2C(=O)c3ccccc3C2Nc2cc(C(=O)OC)cc(C(=O)OC)c2)CC1 (stereo not drawn)	Pf growth 96h 8.3µM (no result: Pf growth 48h)
CCN(CC)C(=O)c1sc(NC(=O)c2ccc(OC)c([N+](=O)[O-])c2)c(C#N)c1C	none (no result: AMA1 RON2 block)
CC(C)(C)NC(=O)C1CCN(C(=O)c2ccc(Br)cc2)CC1	Pf growth 48h inconclusive
COc1ccccc1CN1CCN(C(CC(C)C)c2nnnn2Cc2cccs2)CC1 (stereo not drawn)	Pf growth 48h 13µM
Cc1nn(Cc2ccccc2)c(C)c1CNC(=O)[C@H](C)N=C1NS(=O)(=O)c2ccccc21	Pf growth 48h inconclusive (no result: Cycloheximide cs, Shiga toxin inh)
COc1ccccc1CN(C)C(=O)COC(=O)c1cc(C)oc1C	Pf growth 48h inconclusive (no result: Cycloheximide cs, Shiga toxin inh)
CC(C)C(=O)Nc1ccc(N2CCCC2)c(Cl)c1	Cycloheximide cs 44
Cc1nn(C)c(C)c1C(C)NC(=O)c1cc(COc2ccc(F)c(F)c2)on1 (stereo not drawn)	Cycloheximide cs 33, Shiga toxin inh 47
COc1ccc(-c2cn[nH]c2-c2ccc(OCC(=O)NN)cc2O)cc1OC	Pf growth 48h inconclusive, Pf growth 96h inconclusive
O=C(c1cc(-c2ccccc2)on1)N1CCC2(CC1)OCCO2	Cycloheximide cs 32, Shiga toxin inh 79 (no result: AMA1 RON2 block)
O=C(Nc1cc2c(cc1Br)OCCO2)c1ccco1	Cycloheximide cs 40, Shiga toxin inh active
CCn1cc(S(=O)(=O)Nc2cc(F)ccc2C)cn1	none
COc1ccc(NC(=O)C(CCS(C)(=O)=O)NC(C)=O)cc1 (stereo not drawn)	none
C=CCN(Cc1ccc(OC)c(OC)c1)C(=O)c1cc2cc(F)ccc2[nH]1	Pf growth 48h inconclusive, Pf growth 96h inconclusive
Cc1oc(CC(C)C)cc1C(=O)Nc1ccc(C(=O)O)cc1	Cycloheximide cs 57, SARS PLpro yeast inconclusive
CN(C(=O)NC1CCCCC1)c1ccccc1	none
Cc1ccc(NC(=O)CSc2ccc(C(N)=O)cc2[N+](=O)[O-])cc1	Shiga toxin inh 43
C=CCOc1ccc(/C(O)=C2/C(=O)C(=O)N(CCCn3ccnc3)C2c2cccs2)cc1 (stereo not drawn)	Cycloheximide cs 48.8, Shiga toxin inh 137.3, Pf growth 96h inconclusive
CCOC(=O)N/N=C\c1ccc([N+](=O)[O-])o1	Pf growth 48h inconclusive, Pf growth 96h 8.28µM
Cc1nc(Nc2cc(F)ccc2C)c2nnn(Cc3ccccc3)c2n1	none
O=C(Nc1ccccc1N1CCCCC1)C1CCN(S(=O)(=O)c2ccccc2C(F)(F)F)CC1	AMA1 RON2 block inconclusive, Pf growth 48h 9.3µM, Pf growth 96h inconclusive (no result: Cycloheximide cs, Shiga toxin inh, SARS PLpro yeast)
O=C(NCCSCc1ccco1)Nc1ccccc1	Cycloheximide cs 48
Cc1nc2c(nnn2Cc2ccccc2)c(=O)[nH]1	none
Cc1ccc(C(=O)OC(C(=O)O)C(OC(=O)c2ccc(C)cc2)C(=O)O)cc1 (stereo not drawn)	Pf growth 48h inconclusive (no result: Cycloheximide cs, Shiga toxin inh)
O=C1CC(c2ccccc2)CC(O)=C1C=NCc1ccncc1 (stereo not drawn)	Pf growth 96h 12µM
S=c1[nH]c(-c2ccccc2)cn1/N=C/c1ccc(Br)cc1	Cycloheximide cs 20, Pf growth 48h inconclusive, Pf growth 96h inconclusive
CC1=C[C@@H](C)[C@@H](c2ccccc2)OC1=O	none (no result: Pf growth 48h, SARS PLpro yeast, Pf growth 96h)
COCCNC(=O)c1c[nH]c2ccc(S(=O)(=O)N(C)c3ccc(C)c(C)c3)cc2c1=O	Cycloheximide cs 21.5, Pf growth 96h inconclusive (no result: Pf growth 48h)
CCOC(=O)c1oc2nc3c(cc2c1N)COC(C)(C)C3	Cycloheximide cs 20, Shiga toxin inh 82
CC(C)C[C@H](N)c1nnc(SCC(=O)Nc2ccc(Br)cc2)o1	none
Cc1ccc(Nc2c([N+](=O)[O-])ccc3nonc23)cc1C	AMA1 RON2 block inconclusive, Pf growth 48h inconclusive
CC(C)Cc1nc2sc3c(=O)n(N)cnc3c2c2c1COC(C)(C)C2	none
CC(=O)N1c2ccc(S(=O)(=O)N3CCC(C(=O)NCCc4ccc(Cl)cc4)CC3)cc2CC1C (stereo not drawn)	Pf growth 48h inconclusive
COc1ccc2c(c1)oc(=O)c1ccccc12	Cycloheximide cs 33, Shiga toxin inh 71

Compound activity as filed in PubChem.
